Shown are actives, neighbours in structure and some others; about 4.1% of the full set was active somewhere.
ALR H2O2 inh = inhibitors of human sulfhydryl oxidase ALR; P55789; purified ALR, DTT oxidation, H2O2 HRP-luminol luminescence; actives 3.8% (n = 290,000); inhibition, % (concentration not given with the values); AID 485317;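 active means mean replicate inhibition above about 79%, with every replicate also reaching it, limit read from the data; inconclusive means only one of the two criteria met; inactive means mean below limit and not every replicate reaching it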
PolyA inhibitor = yeast polyadenylation inhibition. S. cerevisiae SKY197-pL101 polyadenylation reporter, beta-gal luminescence; efflux-impaired pdr1/pdr3 knockout yeast; score 100 = 6 SD above DMSO. activity score, % at 12 µM. actives 0.02% (n = 300,000);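 active means lowest replicate activity score at least 50, where 100 means six control SD above control mean; inconclusive means lowest score under 50 but half or more replicates reach 50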;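 further: yeast exposed to compound for 9 h at 30 °C; higher score means more reporter readthrough which indicates perturbed polyadenylation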
M18AAP inhibitor = PfM18AAP enzyme inhibition | recombinant PfM18AAP, H-Glu-NHMec fluorogenic cleavage | inhibition, % at 7.35 µM | actives 1.2% (n = 290,000);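 active means inhibition above the campaign mean inhibition over all tested compounds plus 3 SD, cut at about 28% in these data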
CaV13 FRET inh = Primary screen for inhibitors of IQ motif and Ca2+-dependent inactivation inhibitor domain binding in CACNA1D, Förster resonance energy transfer in living cells, … | inhibition, % at 12.3 µM | actives 0.098% (n = 340,000) | HEK cells, CFP/YFP FRET ICDI-IQ, plate reader, 10 min; percent FRET-ratio fall versus neutral wells;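 active means mean replicate inhibition of at least 30% and at least 1% of replicates passing that level; inconclusive means only one of the two criteria is met; inactive means neither criterion is met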
IDE inh = inhibits human insulin-degrading enzyme in HEK cells | P14735 | FAbetaB cleavage, fluorescence polarization | inhibition, % at 5.59 µM | actives 0.41% (n = 320,000);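 active means percent inhibition above the average of all tested compounds plus 3 SD, set per screening campaign, cut at about 16% in these data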;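 further: IDE supplied by intact live HEK cells; FP after avidin binding of uncleaved biotin substrate so inhibition keeps polarization high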
Target sequence (P14735 whole entry, looked up): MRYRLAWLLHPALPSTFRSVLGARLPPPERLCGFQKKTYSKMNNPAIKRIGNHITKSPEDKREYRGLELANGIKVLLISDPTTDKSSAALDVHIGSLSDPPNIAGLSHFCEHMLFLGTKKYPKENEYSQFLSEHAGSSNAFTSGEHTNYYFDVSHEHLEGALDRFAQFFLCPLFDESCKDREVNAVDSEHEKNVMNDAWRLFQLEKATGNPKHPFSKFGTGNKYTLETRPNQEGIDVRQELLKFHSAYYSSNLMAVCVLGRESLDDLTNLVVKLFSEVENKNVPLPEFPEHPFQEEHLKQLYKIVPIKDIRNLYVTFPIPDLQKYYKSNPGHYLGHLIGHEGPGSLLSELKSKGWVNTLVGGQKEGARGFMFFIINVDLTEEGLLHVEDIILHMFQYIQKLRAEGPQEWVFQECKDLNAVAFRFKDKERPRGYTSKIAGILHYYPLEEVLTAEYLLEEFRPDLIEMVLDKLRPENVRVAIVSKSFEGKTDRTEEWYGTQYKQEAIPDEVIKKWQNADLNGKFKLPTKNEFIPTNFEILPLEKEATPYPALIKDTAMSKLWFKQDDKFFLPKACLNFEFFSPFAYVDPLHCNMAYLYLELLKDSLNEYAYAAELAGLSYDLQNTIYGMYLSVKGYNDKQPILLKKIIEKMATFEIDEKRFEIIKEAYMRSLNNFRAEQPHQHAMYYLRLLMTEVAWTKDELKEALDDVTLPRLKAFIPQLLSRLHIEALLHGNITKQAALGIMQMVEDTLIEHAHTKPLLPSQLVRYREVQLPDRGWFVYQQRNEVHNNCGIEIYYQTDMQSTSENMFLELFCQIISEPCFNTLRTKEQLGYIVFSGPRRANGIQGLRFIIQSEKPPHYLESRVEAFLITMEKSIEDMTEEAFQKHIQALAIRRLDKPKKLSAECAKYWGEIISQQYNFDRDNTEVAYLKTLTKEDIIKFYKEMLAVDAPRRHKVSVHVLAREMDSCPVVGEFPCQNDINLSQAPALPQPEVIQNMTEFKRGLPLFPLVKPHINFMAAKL
IDE act = IDE (human) activation, cell-based; P14735; HEK cells, FAbeta-B cleavage, fluorescence polarization; 0% vehicle, 100% cell-free pure enzyme wells; activation, % at 5.96 µM; actives 0.073% (n = 340,000); AID 493087;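 active means activation above the mean of all tested compounds plus 3 SD, set per screening campaign, cut at about 17% in these data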
IDE inh confirm = confirmation of human insulin-degrading enzyme inhibitors in cells | shares compounds with IDE inh | HEK cells, FAbetaB cleavage, fluorescence polarization | inhibition, % at 5.59 µM | actives 51% (n = 1,200);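 active means mean inhibition across triplicate wells above the cutoff set by the earlier primary insulin-degrading enzyme screen, cut at about 16% in these data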
HEK cytotox = HEK cell cytotoxicity, counter-screen for IDE inhibitors. shares compounds with IDE inh. HEK293 cytotoxicity, ATP luminescence. inhibition, % at 5.59 µM. actives 28% (n = 1,200). AID 449730; in the data active means inhibition above about 22%
Hits are given with their value; i = inactive; ? = inconclusive; nt = no result given.

SMILES	ALR H2O2 inh	PolyA inhibitor	M18AAP inhibitor	CaV13 FRET inh	IDE inh	IDE act	IDE inh confirm	HEK cytotox
CCn1c(COc2ccc(C)cc2)nnc1SCc1ccc(C#N)cc1	i	i	i	i	18	i	i	i
CC1CCN(c2ccc3c(c2)S(=O)(=O)c2cccc(C(=O)NCc4cccc(F)c4)c2C3=O)CC1	i	nt	nt	i	24	i	32	23
CCN1C(=O)[C@H]2[C@H]3[C@H](O)[C@H](O)C/C(=N\OC[C@@H](C)[C@H](OCc4ccccc4)C(C)C)[C@@H]3CC[C@H]2C1=O	nt	i	i	nt	i	nt	nt	nt
O=C(CCN1CCN(c2ccccc2)CC1)c1ccc(Br)cc1	i	i	i	i	i	i	nt	nt
COc1ccc(OCc2cc(C(=O)N3CCSCC3)no2)c(Cl)c1	i	i	i	i	18	i	i	i
CCOc1ccc(CCNC(=O)C2CCN(c3nnc(-n4cccc4)s3)CC2)cc1	i	?	i	i	i	i	nt	nt
OC(CNCc1ccccc1)Cn1ccc2ccccc21 (stereo not drawn)	i	i	i	i	i	i	nt	nt
O=C(Nc1ccccc1SCC1CSc2nc3ccccc3c(=O)n21)c1ccccc1 (stereo not drawn)	i	i	i	i	18	i	i	i
O=C(c1ccco1)N1CCN(C(=O)N2CCCC2)CC1	nt	i	i	i	i	i	nt	nt
COc1cc(N=Nc2ccc3ccccc3c2)ccc1O	nt	i	i	i	i	i	nt	nt
NC1=NC2(CCCC2)n2c(nc3ccccc32)N1	i	i	i	i	i	i	nt	nt
CCOC(=O)/C(C#N)=C(C)/C=C1\Sc2ccccc2N1CC	i	i	i	i	44.3	i	78.1	36.4
Cn1cccc1/C=C1\CCC/C(=C\c2cccn2C)C1=O	nt	i	i	i	71	i	118	23
COc1cc(/C=C2\SC(=S)N(C(Cc3ccccc3)C(=O)O)C2=O)ccc1O (stereo not drawn)	nt	i	i	i	46.5	i	108.5	i
CCN(Cc1nc2ccccc2c(=O)[nH]1)C(=O)c1cccc(OCc2c(C)noc2C)c1	nt	nt	nt	i	nt	i	nt	nt
O=C(c1ccc2snnc2c1)N1CCOCC1	i	i	i	nt	i	i	nt	nt
O=C(CCNC(=O)Cn1ccc2ccccc2c1=O)NCc1ccccn1	i	i	i	i	i	i	nt	nt
O=C1CC(=O)N(Cc2ccco2)C(=O)N1	nt	i	i	i	21	i	i	i
CCOC(=O)/C(=C/C1=CC(=C/N(C)C)/C(=O)O1)C(C)=O	i	i	i	i	16	i	23	i
CCN1/C(=C\C=C(C(C)=O)C(C)=O)Sc2ccccc21	98.6	i	i	i	35.4	i	49.7	i
COc1ccc(CCNC(=O)c2cc(-c3ccc(C)c(C)c3O)n[nH]2)cc1OC	i	i	i	i	i	i	nt	nt
C#CCOCCOCCOCCNc1nc(N2CCN(C(=O)[C@H]([C@@H](C)CC)n3cc([C@@H](N)CC(C)C)nn3)CC2)nc(N2CCN(C(=O)[C@H](Cc3ccc(O)cc3)n3cc([C@@H](N)C(C)CC)nn3)CC2)n1 (stereo partly drawn)	i	i	i	i	16	i	i	i
Cc1nn(Cc2c(F)c(F)c(F)c(F)c2F)c(C)c1NC(=O)c1ccc(COc2ccc(Cl)cc2Cl)o1	i	i	i	i	19	i	i	34
O=C1/C(=C\c2c(NCCOCCO)nc3ccccn3c2=O)SC(=S)N1Cc1ccco1	i	i	i	i	98.5	i	79.8	i
CS(=O)(=O)Nc1ccc(C2=NN(C(=O)CCCC(=O)O)C(c3cccs3)C2)cc1 (stereo not drawn)	i	i	i	i	i	i	nt	nt
CCOC(=O)C1=C(c2ccccc2)N=c2s/c(=C\c3ccc(O)cc3)c(=O)n2C1c1cccs1 (stereo not drawn)	i	i	i	i	23.1	i	114.9	41.4
Cc1cc(OC(C)C(=O)NCCN2CCOCC2)c2c(C)cc(=O)oc2c1 (stereo not drawn)	i	i	i	i	i	i	nt	nt
